# According to PubChem BioAssay:
# Activity calls are given as the source filed them.
# What was measured:
# [1] = compounds binding Alexa647 anti-His antibody – biochemical, small-molecule microarray, 635 nm fluorescence, artefact control for SMM control protein annotation, primary screen (AID 1128); settings: higher = more signal;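 note: score merges feature fluorescence with signal-to-noise for each printed compound spot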
# [2] = system: Human papillomavirus type 1a E7 protein (residues 1-88); experiment: HPV1a E7 small-molecule binders, primary screen, biochemical, small-molecule microarray, residues 1-88, 635 nm (AID 1129); settings: small-molecule microarray binding, fluorescence 635 nm; higher = more signal
# [3] = biological target: Focal adhesion kinase 1 (Homo sapiens) (UniProt Q05397); experiment: PTK2 protein binding on printed compound slides – biochemical, small-molecule microarray, 635/667 nm fluorescence, BSA, DTT, primary screen (AID 1130); settings: 635 nm fluorescence, higher = more signal;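 note: composite of spot emission at 667 nm and signal to noise over triplicate slides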
# Sequence of Focal adhesion kinase 1 (Homo sapiens) (Q05397 whole entry, looked up): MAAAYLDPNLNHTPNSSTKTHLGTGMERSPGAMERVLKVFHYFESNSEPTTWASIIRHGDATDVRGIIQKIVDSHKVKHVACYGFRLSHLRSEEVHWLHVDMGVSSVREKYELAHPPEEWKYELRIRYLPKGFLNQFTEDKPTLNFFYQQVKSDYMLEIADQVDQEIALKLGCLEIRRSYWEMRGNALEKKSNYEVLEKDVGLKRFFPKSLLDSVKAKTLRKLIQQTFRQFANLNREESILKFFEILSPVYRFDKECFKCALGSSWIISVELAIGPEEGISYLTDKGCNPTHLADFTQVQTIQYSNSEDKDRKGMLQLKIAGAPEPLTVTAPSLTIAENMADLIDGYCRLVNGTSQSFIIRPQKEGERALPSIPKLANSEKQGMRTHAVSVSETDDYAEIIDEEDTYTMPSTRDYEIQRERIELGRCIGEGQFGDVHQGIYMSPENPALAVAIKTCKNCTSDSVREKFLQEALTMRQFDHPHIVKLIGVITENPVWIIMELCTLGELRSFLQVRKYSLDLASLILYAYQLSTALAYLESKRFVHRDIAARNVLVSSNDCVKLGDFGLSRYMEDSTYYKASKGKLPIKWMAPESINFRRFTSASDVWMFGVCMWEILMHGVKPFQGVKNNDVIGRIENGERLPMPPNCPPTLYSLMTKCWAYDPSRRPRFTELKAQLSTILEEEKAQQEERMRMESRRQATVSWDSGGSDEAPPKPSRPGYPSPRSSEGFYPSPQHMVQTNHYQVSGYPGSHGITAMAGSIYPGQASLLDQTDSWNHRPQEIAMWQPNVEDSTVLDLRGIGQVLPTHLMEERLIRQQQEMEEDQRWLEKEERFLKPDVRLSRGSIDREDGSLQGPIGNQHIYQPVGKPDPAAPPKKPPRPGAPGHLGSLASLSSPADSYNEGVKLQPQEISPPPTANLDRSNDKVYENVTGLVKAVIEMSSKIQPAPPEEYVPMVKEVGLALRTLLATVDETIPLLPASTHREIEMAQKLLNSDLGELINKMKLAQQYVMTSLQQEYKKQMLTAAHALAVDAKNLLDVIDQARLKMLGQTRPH
# [4] = system: Fibrinogen (Alexa647-labelled); experiment: Alexa647-fibrinogen binding to printed small molecules – biochemical, small-molecule microarray, 635/667 nm fluorescence, artefact control for SMM control-protein annotation, profiling panel (AID 1131); settings: fibrinogen-A647 binding fluorescence, higher = more signal;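 note: z-score merges 667 nm fluorescence with per-spot signal-to-noise over triplicate slides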
# [5] = biological target: Follistatin (Homo sapiens) (UniProt P19883); experiment: FST protein binding to printed compounds – biochemical, small-molecule microarray, 635/667 nm fluorescence, primary screen (AID 1132); settings: 635 nm fluorescence, higher = more signal
# Sequence of Follistatin (Homo sapiens) (P19883 whole entry, looked up): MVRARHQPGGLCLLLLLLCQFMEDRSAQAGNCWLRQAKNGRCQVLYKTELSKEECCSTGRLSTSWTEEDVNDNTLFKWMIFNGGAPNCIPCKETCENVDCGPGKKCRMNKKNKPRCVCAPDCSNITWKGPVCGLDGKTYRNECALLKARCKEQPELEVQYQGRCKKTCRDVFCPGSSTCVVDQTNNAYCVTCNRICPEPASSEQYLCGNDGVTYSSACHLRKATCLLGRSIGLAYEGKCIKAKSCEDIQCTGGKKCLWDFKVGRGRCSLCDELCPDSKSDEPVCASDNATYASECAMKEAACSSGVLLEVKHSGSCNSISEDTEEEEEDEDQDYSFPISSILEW
# [6] = biological target: Fibroblast growth factor 2 (Homo sapiens) (UniProt P09038); experiment: basic fibroblast growth factor binding to printed compounds – biochemical, small-molecule microarray, 635/667 nm fluorescence, primary screen (AID 1133); settings: FGF2, fluorescence 635/667, higher = more signal
# Sequence of Fibroblast growth factor 2 (Homo sapiens) (P09038 whole entry, looked up): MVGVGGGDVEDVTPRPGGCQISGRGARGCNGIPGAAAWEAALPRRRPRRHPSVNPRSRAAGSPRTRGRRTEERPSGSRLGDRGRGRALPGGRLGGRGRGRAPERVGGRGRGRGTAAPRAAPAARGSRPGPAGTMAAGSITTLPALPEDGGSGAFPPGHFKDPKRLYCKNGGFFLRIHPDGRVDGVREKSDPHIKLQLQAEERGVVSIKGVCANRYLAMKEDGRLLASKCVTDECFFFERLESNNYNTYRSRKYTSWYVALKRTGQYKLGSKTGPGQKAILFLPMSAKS
# [7] = JC-1 mitochondrial potential readout, lung cancer cells – cell-based, A549, JC-1 fluorescence, basal, 24 h, 100 nL, profiling panel (AID 1138); settings: higher = more signal;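 note: A549 lung adenocarcinoma cells under basal conditions with no added stimulus; test concentration not given here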
# [8] = system: Lefty1; experiment: Lefty1 protein binding to printed compounds – biochemical, small-molecule microarray, 635/667 nm fluorescence, primary screen (AID 1139); settings: fluorescence 635/667, higher = more signal
# [9] = system: wheat germ agglutinin (Triticum aestivum), Alexa647-labelled; experiment: Alexa647-WGA lectin binding to printed small molecules – biochemical, small-molecule microarray, 635/667 nm fluorescence, artefact control for SMM control-protein annotation, profiling panel (AID 1140); settings: WGA-A647 binding, 635 nm fluorescence, higher = more signal;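 note: score merges 667 nm feature emission with signal to noise over triplicate slides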
# [10] = biological target: Luciferin 4-monooxygenase (Photinus pyralis) (UniProt P08659); experiment: inhibition of purified Photinus pyralis luciferase – biochemical, luminescence, purified enzyme, 2006 set, primary screen (AID 1141); settings: purified firefly luciferase, SteadyGlo luminescence, 30 min; higher = more signal, called active from +8 up or from −8 down;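 note: cell-free assay with purified firefly luciferase at 100 ng per well in PBS; test concentration not given here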
# Sequence of Luciferin 4-monooxygenase (Photinus pyralis) (P08659 whole entry, looked up): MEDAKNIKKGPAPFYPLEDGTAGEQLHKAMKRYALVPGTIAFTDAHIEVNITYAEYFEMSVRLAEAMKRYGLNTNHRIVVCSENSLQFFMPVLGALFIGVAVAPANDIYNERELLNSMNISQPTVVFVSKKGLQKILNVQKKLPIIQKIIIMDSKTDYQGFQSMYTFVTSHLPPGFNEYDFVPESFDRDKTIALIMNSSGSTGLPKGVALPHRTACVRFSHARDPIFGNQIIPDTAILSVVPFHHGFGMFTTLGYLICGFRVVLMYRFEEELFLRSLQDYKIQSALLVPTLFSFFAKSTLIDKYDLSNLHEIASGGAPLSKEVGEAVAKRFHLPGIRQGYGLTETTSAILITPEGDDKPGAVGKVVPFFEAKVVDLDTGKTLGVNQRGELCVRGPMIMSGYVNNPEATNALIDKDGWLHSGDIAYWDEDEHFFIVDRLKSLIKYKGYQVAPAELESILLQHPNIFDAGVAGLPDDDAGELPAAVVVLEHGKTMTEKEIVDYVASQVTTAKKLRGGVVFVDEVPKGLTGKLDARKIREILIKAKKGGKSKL
structure (smiles),measurement,setting,value
O=C(N1CCCCC1)[C@@]1(Cc2ccccc2)COC(c2ccc(OCCCO)cc2)=N1,composite z-score,[1],1.85
same,composite z-score,[2],1.2
same,composite z-score,[3],0.195
same,composite z-score,[4],0.96
same,composite z-score,[5],0.475
same,composite z-score,[6],1.3
same,z-score,[7],1.22
same,composite z-score,[8],-0.211
same,composite z-score,[9],1.12
same,z-score,[10],-0.117 (inactive)
COc1ccc(NC(=O)O[C@H]2[C@H](OC(=O)Nc3ccc4c(c3)OCO4)[C@@H](OC(=O)Nc3ccc4c(c3)OCO4)[C@@H](OC)O[C@@H]2CO)cc1,composite z-score,[1],1.34
same,composite z-score,[2],1.25
same,composite z-score,[3],0.316
same,composite z-score,[4],0.922
same,composite z-score,[5],1.16
same,composite z-score,[6],0.802
same,z-score,[7],-0.669
same,composite z-score,[8],0.598
same,composite z-score,[9],0.943
same,z-score,[10],-4.27 (inactive)
[N-]=[N+]=NCc1ccccc1C[C@@]1(C(=O)NCCN2CCOCC2)N=C(c2ccc(OCCCO)cc2)O[C@@H]1c1ccccc1N=[N+]=[N-],composite z-score,[1],1.4
same,composite z-score,[2],1.19
same,composite z-score,[3],1.05
same,composite z-score,[4],0.957
same,composite z-score,[5],0.423
same,composite z-score,[6],-0.498
same,z-score,[7],-0.183
same,composite z-score,[8],-0.165
same,composite z-score,[9],0.963
same,z-score,[10],-5.91 (inactive)
COCCOC(=O)N1C(=O)[C@@]2(c3cc(C#Cc4ccc(OC)cc4)ccc31)[C@H](C(=O)N1CCCCCCC1)[C@H]1C(=O)O[C@H](c3ccccc3)[C@H](c3ccccc3)N1[C@@H]2c1ccc(O)cc1,composite z-score,[1],-0.0844
same,composite z-score,[2],1.12
same,composite z-score,[3],0.277
same,composite z-score,[4],0.205
same,composite z-score,[5],1.38
same,composite z-score,[6],0.541
same,z-score,[7],-1.42
same,composite z-score,[8],1.04
same,composite z-score,[9],0.351
same,z-score,[10],-0.0524 (inactive)
CC(C)C(CO)N1C(=O)[C@]2(C)C3C(=O)OCCC/C=C\[C@H]3OC23C=CCN(c2ccc(Cl)cc2)C(=O)[C@@H]13 (stereo not given in full),composite z-score,[1],-0.0262
same,composite z-score,[2],-0.456
same,composite z-score,[3],0.118
same,composite z-score,[4],-0.809
same,composite z-score,[5],-0.223
same,composite z-score,[6],-0.815
same,z-score,[7],0.612
same,composite z-score,[8],0.211
same,composite z-score,[9],-0.367
same,z-score,[10],-0.657 (inactive)
CCC[C@@H]1C[C@@]1(CCC)[C@@H](NP(=O)(c1ccccc1)c1ccccc1)c1ccc(Cl)cc1,composite z-score,[1],-0.649
same,composite z-score,[2],-0.472
same,composite z-score,[3],-0.371
same,composite z-score,[4],-0.428
same,composite z-score,[5],-0.216
same,composite z-score,[6],-0.475
same,z-score,[7],-1.22
same,composite z-score,[8],-0.413
same,composite z-score,[9],-0.619
same,z-score,[10],1.71 (inactive)
COc1ccc(C(O)C2C=CC3C(=O)N(Cc4ccccc4)C(=O)C3N2n2cnnc2)c2ccccc12 (stereo not given),composite z-score,[1],0.727
same,composite z-score,[2],0.782
same,composite z-score,[3],1.77
same,composite z-score,[4],1.01
same,composite z-score,[5],0.421
same,composite z-score,[6],-1.54
same,z-score,[7],-1.08
same,composite z-score,[8],0.635
same,composite z-score,[9],0.0261
same,z-score,[10],1.01 (inactive)
[N-]=[N+]=NCc1ccccc1C[C@@]1(C(=O)N2CCCCC2)N=C(c2ccc(OCCCO)cc2)O[C@@H]1c1ccccc1N=[N+]=[N-],composite z-score,[1],1.4
same,composite z-score,[2],1.14
same,composite z-score,[3],0.759
same,composite z-score,[4],0.769
same,composite z-score,[5],0.249
same,composite z-score,[6],0.157
same,z-score,[7],1.25
same,composite z-score,[8],-0.162
same,composite z-score,[9],0.885
same,z-score,[10],-6.07 (inactive)
C=CCOC(=O)[C@@H]1[C@H]2C(=O)O[C@H](c3ccccc3)[C@H](c3ccccc3)N2[C@H](c2ccc(OCCOC(=O)[C@H]3C[C@H]4C(=O)N[C@@H](CCCC[N+](C)(C)C)C(=O)N4[C@H]3c3ccc(O)cc3)cc2)[C@@]12C(=O)Nc1ccc(I)cc12,composite z-score,[1],2.62
same,composite z-score,[2],1.2
same,composite z-score,[3],0.831
same,composite z-score,[4],0.542
same,composite z-score,[5],1.4
same,composite z-score,[6],1.62
same,z-score,[7],-1.93
same,composite z-score,[8],1.63
same,composite z-score,[9],0.756
same,z-score,[10],0.205 (inactive)
CC(C)(C)OC(=O)CC[C@]1(C(=O)O)N=C(c2ccc(OCCCO)cc2)O[C@H]1c1ccccc1CN=[N+]=[N-],composite z-score,[1],0.401
same,composite z-score,[2],0.251
same,composite z-score,[3],-0.171
same,composite z-score,[4],-0.0709
same,composite z-score,[5],0.467
same,composite z-score,[6],0.13
same,z-score,[7],0.902
same,composite z-score,[8],-0.482
same,composite z-score,[9],0.393
same,z-score,[10],-2.06 (inactive)
COc1c(C)cc(-c2cc3c(c(Cc4ccccc4)n2)[Si](C(C)C)(C(C)C)OC3)cc1C,composite z-score,[1],0.0134
same,composite z-score,[2],-0.006
same,composite z-score,[3],0.212
same,composite z-score,[4],0.0295
same,composite z-score,[5],0.308
same,composite z-score,[6],0.0273
same,z-score,[7],0.0666
same,composite z-score,[8],0.708
same,composite z-score,[9],-0.063
same,z-score,[10],0.674 (inactive)
O=C(CS)NCCCCCCNC(=O)[C@H]1C[C@H]2C(=O)N[C@@H](Cc3ccccc3)C(=O)N2[C@H]1c1cccc(OCCO)c1,composite z-score,[1],2.12
same,composite z-score,[2],1.24
same,composite z-score,[3],0.127
same,composite z-score,[4],0.93
same,composite z-score,[5],1.39
same,composite z-score,[6],1.61
same,z-score,[7],-0.66
same,composite z-score,[8],1.14
same,composite z-score,[9],0.772
same,z-score,[10],-1.91 (inactive)
CCOC(=O)C1=CC[C@@H](c2ccc([N+](=O)[O-])cc2)N(S(=O)(=O)c2ccc(C)cc2)[C@H]1c1ccccc1,composite z-score,[1],1.89
same,composite z-score,[2],1.21
same,composite z-score,[3],0.471
same,composite z-score,[4],0.979
same,composite z-score,[5],1.01
same,composite z-score,[6],0.554
same,z-score,[7],1.26
same,composite z-score,[8],0.969
same,composite z-score,[9],0.695
same,z-score,[10],1.94 (inactive)
C=CCNC(=O)[C@@H]1[C@H]2C(=O)O[C@H](c3ccccc3)[C@H](c3ccccc3)N2[C@H](c2ccc(OCCO)cc2)[C@@]12C(=O)N(C(=O)OCCOC)c1ccc(C#CC3=CCCCC3)cc12,composite z-score,[1],0.864
same,composite z-score,[2],1.23
same,composite z-score,[3],0.677
same,composite z-score,[4],0.871
same,composite z-score,[5],1.31
same,composite z-score,[6],0.985
same,z-score,[7],-1.03
same,composite z-score,[8],1.05
same,composite z-score,[9],0.522
same,z-score,[10],-1.25 (inactive)
